SRC1 TRFRET art: flags TR-FRET format artefacts in PPARgamma SRC-1 recruitment agonist screen; TR-FRET ratio at 8 µM; actives 0.34% (n = 99,000); TR-FRET detection artefact counter-screen, emission ratio; active compounds read high; in the data active = TR-FRET ratio above about 2300
SRC3 TRFRET art: flags TR-FRET format artefacts in PPARgamma SRC-3 recruitment agonist screen; TR-FRET artefact counter-screen, PPARgamma/SRC-3 format; active compounds read high; TR-FRET ratio at 8 µM; actives 0.39% (n = 99,000)
PPARg SRC-2 ag: PPARgamma-driven SRC-2 recruitment agonism. activation, % at 8 µM. AID 1032. PPARgamma LBD-SRC-2 recruitment, biochemical. actives 0.34% (n = 200,000); in the data active = activation above about 22%
TR-FRET SRC-2 ct: flags TR-FRET format artefacts in PPARgamma SRC-2 recruitment agonist screen; TR-FRET artefact counter-screen; active compounds read high; TR-FRET ratio at 8 µM; actives 0.4% (n = 200,000)
PPARg SRC1 recr: agonists of human PPARgamma SRC-1 coactivator recruitment; P37231; activation, % at 8 µM; AID 631; PPARgamma-SRC-1 coactivator recruitment biochemical assay; actives 0.41% (n = 200,000); in the data active = activation above about 19%
PPARg SRC3 recr: promotes SRC-3 coactivator recruitment by human PPARgamma. P37231. biochemical PPARgamma/SRC-3 coactivator recruitment assay. activation, % at 8 µM. actives 0.26% (n = 200,000). AID 731; in the data active = activation above about 23%
Hits are given with their value; . = inactive; / = no result given. This is a sample that favours compounds with a hit; in the whole collection about 0.9% have one here. Cut-off read from the data, not from the text of the source, unless noted: active = TR-FRET ratio above about 2000; inactive = the rest.

SMILES	SRC1 TRFRET art	SRC3 TRFRET art	PPARg SRC-2 ag	TR-FRET SRC-2 ct	PPARg SRC1 recr	PPARg SRC3 recr
Cn1c(C(=O)NCCCN2CCOCC2)cc2c(=O)n(C)c3ccccc3c21	/	/	.	.	.	.
COC(=O)CCC(=O)c1oc2ccc(Br)cc2c1N	/	/	24	.	.	.
COc1ccc(NC2=NC(=S)N(c3ccccc3C)C23CCCCC3)cc1	/	/	.	.	.	.
COc1cccc(C2C(C(=O)c3cc4ccccc4o3)=C(O)C(=O)N2CCN(C)C)c1OC (stereo not drawn)	/	/	.	.	.	28.0
COc1cccc(C(=O)Nc2ccc(-c3nc4ccccc4o3)c(O)c2)c1	/	/	.	2264	.	.
CCc1nc(SCC(=O)NCCc2ccccc2)c2oc3ccccc3c2n1	/	/	.	2202	.	.
C=CCn1c(Cc2cccs2)nnc1SCC(=O)c1ccc(F)cc1	/	/	.	.	21	.
CCc1cccc(NC(=O)C2CCCN(S(=O)(=O)c3c(C)[nH]c(=O)[nH]c3=O)C2)c1 (stereo not drawn)	/	/	.	.	.	.
OCCN(Cc1ccccc1)C(=S)Nc1ccc(Cl)cc1Cl	.	.	.	.	.	.
Cc1c(N=Nc2ccc(O)cc2)c(=O)n(-c2ccccc2)n1C	.	2164	.	.	.	.
COc1ccc(C2CC(c3ccccc3)=NN2C(=O)COC(=O)c2cccc(S(=O)(=O)N(C)C)c2)cc1 (stereo not drawn)	2411	2064	.	2075	.	.
O=C(COC(=O)CCC1CCCC1)Nc1ccc(Cl)cc1F	.	.	.	.	.	.
Cc1cc(C)c2nc(NC(=O)[C@@H](NC(=O)c3cccc(S(=O)(=O)N4CCOCC4)c3)C(C)C)sc2c1	.	.	.	.	.	.
Cc1ccc(OCC(=O)Nc2cc(S(=O)(=O)N3CCCCC3)ccc2C)c([N+](=O)[O-])n1	.	.	.	.	.	.
CCCCc1cc(=O)oc2cc(C)cc(O)c12	/	/	.	.	.	.
CCN(CC)c1ccc2cc(-c3nc4ccccc4[nH]3)c(=O)oc2c1	/	/	.	.	26	.
CCOc1ccc(-c2nn(-c3ccccc3)cc2/C=C2\SC(=S)N(C3CCS(=O)(=O)C3)C2=O)cc1 (stereo not drawn)	/	/	.	.	.	.
O/N=C1\CCCc2ccc(Cl)cc21	.	.	.	.	.	.
Cc1ccc(S(=O)(=O)N[C@H](C(=O)OCC(=O)N2N=C(c3ccc(Cl)cc3)CC2c2ccco2)C(C)C)cc1 (stereo partly drawn)	.	.	.	.	.	.
Cc1c(-c2ccccc2)sc2nc[nH]c(=S)c12	.	2134	.	.	.	.
CCOC12NC(=O)CC(=O)N1C(c1ccccc1)=CS2 (stereo not drawn)	.	2220	.	.	.	.
COc1ccc(C(=O)Nc2nc3c(s2)CCCC3)cc1S(=O)(=O)N1CCCc2ccccc21	.	2089	.	.	.	.
COc1ccccc1NC(=O)C1=C(C)NC(SCC(=O)c2ccc(C)cc2)=C(C#N)C1c1ccco1 (stereo not drawn)	/	/	.	2554	.	.
COc1ccccc1C1(O)CCN(CC(=O)Nc2nc(-c3ccccc3)cs2)CC1	.	.	.	.	.	.
CCOc1ccc2[nH]c(=O)c(C(c3nnnn3C3CCCCC3)N3CCN(CC)CC3)cc2c1 (stereo not drawn)	/	/	.	.	.	.
SMILES	SRC1 TRFRET art	SRC3 TRFRET art	PPARg SRC-2 ag	TR-FRET SRC-2 ct	PPARg SRC1 recr	PPARg SRC3 recr
O=c1[nH]n(-c2ccccc2)c(=O)c2ccccc12	.	.	.	.	20	.
CCN1C(=O)/C(=C\c2cn(CCC#N)nc2-c2ccc(F)cc2)SC1=S	.	.	.	.	.	.
COc1ccccc1/C=N/NC(=O)c1ccc(Br)cc1	2364	.	.	.	.	.
CC(NC(=O)COC(=O)c1cn(-c2ccccc2)nc1-c1cccs1)c1ccccc1 (stereo not drawn)	/	/	.	2073	.	.
CCSc1ccccc1C(=O)N1CCN(Cc2ccc3c(c2)OCO3)CC1	/	/	.	.	.	.
COc1ccc(C(NC(=O)C2CCCCC2)c2c(O)ccc3ccccc23)cc1 (stereo not drawn)	.	.	.	.	.	.
CC(C)(c1ccccc1)c1ccc(OCC(O)CNC2CCN(Cc3ccccc3)CC2)cc1 (stereo not drawn)	.	.	.	.	.	.
COc1ccc(CNC(=S)Nc2ccccc2-c2ccccc2)cc1	.	.	.	.	.	.
O=C(/C=C/c1ccc(Br)cc1)c1ccc(NC(=O)c2ccco2)cc1	2646	14077	.	5699	.	.
CCOC(=O)c1sc(=NC(=O)c2ccc(OC)c(OC)c2)n(C)c1C	/	/	.	.	80	.
